# Screening results from PubChem BioAssay.
# Only some compounds are listed: those with a hit (about 3.7% of all), similar ones and a draw of the others.
# WRN inhibitor = WRN helicase (human) inhibition; Potency, µM (highest dose often 114 µM), hits mostly inhibitors; AID 651768; 0.46% of 360,000 active; WRN helicase unwinding, fluorescent forked duplex, kinetic; further: nearly all actives have a fitted effect of over 55% in size
#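 WRN at 20 nM final was preincubated with compound for 15 min at room temperature; reaction started with 100 nM forked duplex oligonucleotide carrying fluorophore and quencher plus 2 mM ATP (final). Unwinding followed kinetically by red fluorescence (ex 525/em 598 nm).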
# PI5P4K alpha inh = inhibitors of human PI5P4K alpha; PI5P4Kalpha enzyme, ADP-Glo luminescence, 60 min; hits give low values; max response, %; 1.2% of 330,000 active; AID 652105; active means max response of -50% or lower; inconclusive means between -30% and -50%; inactive means -30% or higher; further: value at the top dose of about 77 µM
#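 Quantitative HTS of the MLSMR library against PI5P4Kalpha with substrate. ATP added last at 5 microM final; room temperature, 60 minutes. Remaining ATP depleted, ADP converted and read as luminescence.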
# VDR inh = inhibitors of human vitamin D receptor | P11473 | VDR-SRC2-3 peptide fluorescence polarization, 2 h | Potency, µM, usual class: inhibitors | 0.93% of 400,000 active | AID 504847
#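 Inhibition of the VDR/SRC2-3 peptide interaction is quantified by fluorescence polarization. Compounds (23 nl, pintool) incubate with the reagents for 2 hours at ambient room temperature.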
# PLK1 PBD block = PLK1 (human) polo-box domain binding inhibition. Potency, µM, usual class: inhibitors. P53350. 2.8% of 360,000 active. Plk1 PBD binding of FITC phosphopeptide, fluorescence polarization. AID 720504; further: series mostly up to about 57 µM; nearly all actives have a fitted effect of over 65% in size
# FEN1 inhibitor = human FEN1 inhibition; P39748; Recombinant FEN1 flap cleavage, fluorescence, 15 min; Potency, µM (series often up to 114 µM), actives largely listed as inhibitors; 0.35% of 390,000 active; AID 588795; further: nearly all actives have a fitted effect of over 65% in size
# Target sequence (P39748 whole entry, looked up): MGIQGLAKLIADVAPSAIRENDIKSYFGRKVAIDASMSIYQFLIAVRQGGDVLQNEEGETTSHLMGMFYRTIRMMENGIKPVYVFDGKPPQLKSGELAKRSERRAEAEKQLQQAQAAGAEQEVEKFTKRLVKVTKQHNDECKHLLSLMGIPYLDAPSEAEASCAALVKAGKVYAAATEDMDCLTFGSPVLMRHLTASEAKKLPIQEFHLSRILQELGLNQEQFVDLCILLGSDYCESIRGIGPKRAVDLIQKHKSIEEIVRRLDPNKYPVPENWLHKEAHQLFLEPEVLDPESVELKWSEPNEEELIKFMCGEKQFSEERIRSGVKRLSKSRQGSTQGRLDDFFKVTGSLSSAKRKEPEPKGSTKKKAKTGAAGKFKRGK
#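 FEN1 at 10 nM preincubated with compounds 15 min at room temperature, then flap DNA substrate added at 50 nM final. Signal read at 0 and 15 min; concentration-response fitted with four-parameter Hill equation.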
# TCR act = activates T cell receptor signaling | primary human leukocytes, anti-CD3, IL-2 HTRF, 48 h | Potency, µM (top dose mostly 9.22 µM), most hits filed as activators | 330,000 tested, under 10 active | AID 504894
#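 Primary human leukocytes were stimulated with a-CD3 beads plus compounds for 48 hr without co-stimulation; secreted IL-2 was quantified by HTRF using a-IL-2-K (europium cryptate) and a-IL-2-d2, excited at 320nm with acceptor emission read at 665nm.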
# Hits are given with their value; n = inactive; u = inconclusive; x = not tested or not shown; ! = not active in a repeat; [ ] = another dose, or the depositor's remark. Unless noted, the call rests on the fitted dose curve; in most records, active means well fitted curve in the direction sought with a large enough effect; inconclusive means small, poorly fitted or top-dose-only effect, or another doubt; inactive means no such curve, though single readings can be large; an effect the other way counts as inactive or inconclusive.
SMILES,WRN inhibitor,PI5P4K alpha inh,VDR inh,PLK1 PBD block,FEN1 inhibitor,TCR act
Cc1cc(C)nc(/N=C2\NC(=O)CC(C(=O)O)N2c2ccc(C)c(C)c2)n1 (stereo unspecified),n,n,50.1µM,23.8µM,n,n
N#C/C(=C\c1cccc(Br)c1)C(=O)N1CCCCC1,n,n,50µM,u,n,n
CCOc1cccc(C2C(C(=O)c3ccc(C)o3)=C(O)C(=O)N2c2nccs2)c1 (stereo unspecified),n,n,n,n,n,n
O=CN1N=C(c2ccccc2)CC1c1ccc(Cl)cc1 (stereo unspecified),n,n,n,n,n,n
O=C(Nc1ccc(Nc2ccncc2)cc1)c1ccc(Nc2ccnc3ccc([N+](=O)[O-])cc23)cc1[N+](=O)[O-],n,-54,n,n,n,n
CCCCN1CCC2C=CCC(C(=O)O)C2C1=O (stereo unspecified),x,x,n,x,n,x
Cc1cc(Nc2nn(C)c(N)c2C#N)ccc1F,n,-65.6,n,n,n,n
O=C(O)c1ccc(N/N=C/c2ccncc2)cc1,n,n,n,n,n,n
CC(=O)Nc1nonc1-c1nc2ccccc2n1Cc1ccccc1Br,x,x,n,x,n,x
Oc1ccccc1C1C=C(c2ccc3c(c2)OCO3)NC(c2cccc(Br)c2)N1 (stereo unspecified),x,x,u,x,n,x
CC(C)(C)OC(=O)C1=NOC2(C=CC(=O)C=C2)C1,x,x,28.2µM,x,x,x
Cc1oc(-c2ccc(F)cc2)nc1CN(Cc1ccccn1)CC1CCCO1 (stereo unspecified),n,n,u,30µM,n,n
Cc1ccsc1/C=N/Nc1ncc(Cl)cc1Cl,n,n,n,n,n,n
Cc1cc(=O)[nH]c(N/N=C/C2=C(N3CCOCC3)C(=C\c3ccc(Cl)cc3)/CC2)n1,n,u,89µM,u,n,n
c1ccc(C2Nc3cccc4cccc(c34)N2)cc1,n,u,n,27µM,n,n
CCCN1C(=O)S/C(=C/c2ccc(N3CCOCC3)o2)C1=O,n,n,89µM,n,n,n
CCOc1ccc(/C=C/c2nc(C#N)c(N(C)C)o2)cc1,x,x,n,x,n,x
Cn1cccc1/C=N/NC(=O)c1ccncc1,n,n,n,n,n,n
CCSc1nc2c(c(=O)[nH]c(=O)n2C)n1CC(O)COc1ccccc1C (stereo unspecified),n,x,n,26.7µM,n,n
O=C(O)c1cc(=S)nc[nH]1,n,-65,u,u,n,n
Clc1ccc(C2=NNC(=NCc3ccc4c(c3)OCO4)SC2)cc1,n,n,u,17µM,n,n
COc1ccc(NC(=O)CSc2ncc3c(n2)-c2cc(Cl)ccc2N(Cc2ccccc2F)S3(=O)=O)cc1,x,x,n,x,n,x
CC1=C(C(=O)OCc2ccccc2)C(c2ccc(Cl)cc2Cl)NC(=O)N1CCCCCC(=O)O (stereo unspecified),n,u,n,n,n,n
CCOc1ccc(-n2c(C)cc(C(=O)CCl)c2C)cc1,n,n,50µM,u,n,n
CCOC(=O)c1ccc2c(c1)[C@@H]1C=CC[C@@H]1[C@H](c1cccc(OC)c1OC)N2,x,x,n,x,n,x
SMILES,WRN inhibitor,PI5P4K alpha inh,VDR inh,PLK1 PBD block,FEN1 inhibitor,TCR act
CCC(C)n1c(=O)c2sccc2n2c(CCCC(=O)N3CCN(c4ccccc4)CC3)nnc12 (stereo unspecified),x,x,n,x,n,x
O=C(O)Cc1sc(-c2ccccc2)nc1-c1ccc(Cl)cc1,n,n,x,n,x,x
c1ccc(Nc2nc(NCc3ccco3)nc3nccnc23)cc1,x,x,n,x,n,x
CCOc1cc(/C=C2/C(=N)N3C(=NC2=O)SN=C3S(=O)(=O)CC)ccc1OC(=O)c1ccco1,n,u,89µM,27µM,n,n
C=C1c2cccc(OC)c2O[C@H](C(=O)OCC)[C@@H]1CCC(C)C,x,x,n,x,x,x
O=C(O)c1cccc2cc(-c3ccccc3)oc(=O)c12,n,n,n,n,n,n
CCOC(=O)C(=Cc1ccc(-n2ccnc2)cc1)C(=O)OCC,n,n,u,u,n,n
CCOC1=NN(c2ncc(C(F)(F)F)cc2Cl)C(=O)C1,n,n,n,24µM,n,n
S=C(NCCCN(Cc1ccc(Cl)cc1)c1ccc(Br)cn1)NCc1ccc2nc[nH]c2c1,x,x,n,x,n,x
C=CCN=c1sc(C(=O)OC)cc(=O)n1CC=C,n,x,u,30µM,n,n
CCCCCC1(C(=O)OCC)CC(CSC(=N)N)OC1=O (stereo unspecified),n,n,n,30µM,n,n
CCC(CC)c1nnc(NC(=O)c2ccc3c(c2)OCO3)s1,n,n,79µM,27µM,n,n
Cc1ccccc1NC(=O)c1c(NC(=O)C(F)(F)F)sc2c1CCCCC2,x,x,u,x,n,x
Cc1ccsc1/C=N/N1CCN(Cc2ccccc2)CC1,n,n,n,21µM,n,n
CN(C)C(=O)c1ccc(NC(=O)c2cc(-n3cnnc3)ccc2Cl)cc1,n,n,u,17µM,n,n
CCCC(=O)N1CCN(c2nc3ccc(F)cc3s2)CC1,x,x,n,x,n,x
COc1ccc(OC)c(-c2c3c([nH]c(=S)c2C#N)CCCC3)c1,n,-58,n,27µM,n,n
Cc1ccc(CCC(=O)Nc2ccc(CC(=O)O)cc2)o1,n,n,79µM,12µM,n,x
CCc1ccccc1NC(=O)CCC(=O)N1CC(C)Oc2ccc(C)cc21 (stereo unspecified),x,x,n,x,n,x
Cc1cc2ccccc2n1CCNC(=O)c1ccc(Br)o1,n,n,79µM,n,n,n
CN(C)c1ccc(-c2nnc(SCC(=O)NCc3ccco3)n2C)cc1,x,x,x,x,n,x
Cc1cc(Cl)ccc1NS(=O)(=O)c1c(C(=O)N2CCC(C)CC2)c(C)n(C)c1C,x,x,n,x,n,x
O=[N+]([O-])c1cccc(NN=Nc2ccccc2)c1,n,n,n,n,n,n
CC(=O)Nc1ccc(SCC(=O)NNC(=O)CN(C)S(=O)(=O)c2ccc(C)cc2)cc1,n,n,n,n,n,n
O=C1CN(S(=O)(=O)c2cc(Br)ccc2Br)CCN1,n,n,n,n,n,n
SMILES,WRN inhibitor,PI5P4K alpha inh,VDR inh,PLK1 PBD block,FEN1 inhibitor,TCR act
O=C(O)c1ccc(-c2ccc(/C=C3\NC(=O)N(Cc4ccc(Cl)cc4)C3=O)o2)cc1Cl,22µM,-69,79µM,15µM,28µM,n
CN(C)c1ccc(/C=C2\C=Cc3ccccc32)c(F)c1,x,x,x,x,n,x
O=[N+]([O-])c1ccc2c(c1)C=C/C2=C\c1ccccc1,x,x,x,x,n,x
CCS(=O)(=O)C1=NSC2=NC(=O)/C(=C\c3ccc(OC(=O)c4ccco4)c(OC)c3)C(=N)N21,n,-66,n,u,n,n
CCOC(=O)C1=C(O)c2ccccc2C(=O)/C1=C\c1ccc(CC)cc1,56µM,x,3.5µM,3µM,u,n
COC(=O)c1ccc(Oc2ccc(C(C)(C)C)cc2)c([N+](=O)[O-])c1,n,n,n,n,n,n
CN(C)CC(=O)c1ccc(-c2ccccc2)cc1,n,x,u,n,n,n
O=C(N/N=C/c1ccc([N+](=O)[O-])o1)c1cc2c(ccc3ccccc32)o1,n[11.6 µM],n,n,15µM,u,n
CN(C)C(=S)c1ccccc1,n,n,u,21µM,n,n
O=C(NN1C(=O)CSC1=S)C(=O)NN1C(=O)CSC1=S,22µM,-67,n,n,u,n
COc1ccc(NS(=O)(=O)c2cc(NC(=O)c3ccc(=O)[nH]n3)ccc2C)cc1,n,n,n,n,n,x
